Source: PubChem BioAssay (Tox21)
Inconclusive results are not listed. Where a call stands in place of a potency, no number is given. Some compounds were tested as several samples or in several runs, with calls that do not always agree. Active and inactive are the calls of the source. Unless noted, calls follow the shape of the full dose curve.

Key:
[1] = Nuclear factor erythroid 2-related factor 2/antioxidant responsive element (Nrf2/ARE) small molecule agonists: qHTS cell viability counter screen in human keratinocytes (AID 1919968; active = well fitted cell-killing curve with a large enough effect in the repeat runs; also: nearly all actives have a fitted effect of over 55% in size)
Procedure, shortened: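 HaCaT ARE reporter line, 1,500 cells/well; 5 h settle, 37 C/5% CO2; cpd in DMSO pinned; 23 h exposure; CellTiter-Fluor, 1 h; fluorescence.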

[2] = Nuclear factor erythroid 2-related factor 2/antioxidant responsive element (Nrf2/ARE) small molecule agonists: luciferase reporter gene qHTS assay in human keratinocytes (AID 1919969); also: nearly all actives have a fitted effect of over 35% in size
[3] = G protein-coupled receptor (GPCR) small molecule agonists, calcium flux assay: HEK293 wild type cell line counter screen (AID 1920065)
Procedure, shortened: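 Kinetic fluorescence at Ex/Em 480/540, recorded every second over 3 min, served as the read-out after compound addition. Each compound was tested at 15 concentrations in triplicate on cells pre-loaded with calcium dye for 1 h.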

[4] = p53 small molecule agonists, cell-based qHTS assay with human liver microsomes (AID 1963577);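 also: p53 response element beta-lactamase reporter cells with liver microsomes plus NADPH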
Procedure, shortened: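 p53RE-bla cells; 5 h settle, 37 C/5% CO2; cpd + HLM 0.5 mg/mL + NADPH 0.5 mg/mL (final); 16 h 37 C; LiveBLAzer 2 h RT dark; fluorescence readout.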

[5] = p53 small molecule agonists, cell-based qHTS assay with rat liver microsomes (AID 1963578)
Procedure, shortened: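 Rat liver microsome activation: microsomes 0.5 mg/mL, NADPH 0.5 mg/mL final; p53RE-bla cells, 16 h 37 C; LiveBLAzer readout, 2 h RT dark.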

[6] = p53 small molecule agonists, cell-based qHTS assay with human liver microsomes: qHTS cell viability counter screen (AID 1963579); also: nearly all actives have a fitted effect of over 45% in size
Procedure, shortened: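 Luminescent CellTiter-Glo read-out, 30 min at room temperature, gauged cytotoxicity in p53RE-bla cells exposed 16 h at 37 C to DMSO-dissolved compounds with metabolic activation by human liver microsomes and NADPH, each 0.5 mg/mL final.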

[7] = p53 small molecule agonists, cell-based qHTS assay with rat liver microsomes: qHTS cell viability counter screen (AID 1963580); also: nearly all actives have a fitted effect of over 45% in size; also: potency is read from the fitted curve at half-maximal effect
Procedure, shortened: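 HCT-116 p53RE-bla, 4,000 cells/well, 5 h pre-incubation; cpd + rat liver microsomes 0.5 mg/mL + NADPH 0.5 mg/mL (final); 16 h, 37 C; CellTiter-Glo, 30 min RT; luminescence.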

[8] = p53 small molecule agonists, cell-based qHTS assay: qHTS cell viability counter screen (AID 1963581); also: nearly all actives have a fitted effect of over 45% in size
Procedure, shortened: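 HCT-116 p53RE-bla cells, 4,000/well, plated 5 h before compound pin transfer; 16 h at 37 C; bla substrate 2 h RT; then CellTiter-Glo, 30 min RT, luminescence.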

[9] = p53 small molecule agonists, cell-based qHTS assay (AID 1963582; active = well fitted activation curve with a large enough effect in the signal ratio in the repeat runs, not every such curve was filed as active; the % refers to the signal ratio)
Procedure, shortened: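 Reporter line: p53RE-bla. Pre-incubation 5 h, 37 C, 5% CO2; compound (DMSO, pin tool) 16 h, 37 C; B/G FRET substrate 2 h RT; fluorescence intensity read.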

[10] = biological target: 5-hydroxytryptamine receptor 2A (Homo sapiens) (UniProt P28223); test: 5-hydroxytryptamine receptor 2A (HTR2A) small molecule antagonists, cell-based qHTS assay (AID 1963586); also: nearly all actives have a fitted effect of over 45% in size
Procedure, shortened: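 Antagonist-mode intracellular calcium assay: DOI (4 nM) added after 5 min compound pre-incubation at room temperature to dye-loaded HTR2A-CHO cells. Fluorescence followed for 3 min, sampled every second.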

[11] = biological target: 5-hydroxytryptamine receptor 2A (Homo sapiens) (UniProt P28223); test: 5-hydroxytryptamine receptor 2A (HTR2A) small molecule agonists, cell-based qHTS assay (AID 1963587); also: nearly all actives have a fitted effect of over 30% in size
Procedure, shortened: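 Kinetic calcium-flux fluorescence (2 min, 1 sec intervals) after compound addition in agonist mode. HTR2A-CHO cells were cultured 18 h, then dye-loaded 1 h at 37 C.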

[12] = biological target: Muscarinic acetylcholine receptor M1 (Homo sapiens) (UniProt P11229); test: Cholinergic receptor muscarinic 1 (CHRM1) small molecule antagonists, cell-based qHTS assay (AID 1963588); also: nearly all actives have a fitted effect of over 40% in size
Procedure, shortened: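 CHRM1-CHO calcium-flux assay, antagonist mode. Cells were seeded 18 h, dye-loaded 1 h at 37 C and given compound for 5 min at RT, then acetylcholine was added at 50nM. FDSS fluorescence was read 3 min; 15 concentrations, three runs.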

[13] = biological target: Muscarinic acetylcholine receptor M1 (Homo sapiens) (UniProt P11229); test: Cholinergic receptor muscarinic 1 (CHRM1) small molecule agonists, cell-based qHTS assay (AID 1963589); also: nearly all actives have a fitted effect of over 35% in size
Procedure, shortened: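 Human M1 in stable CHO line; 18 h plating, 1 h dye load 37 C; cpd added (agonist mode); Ca2+ fluorescence kinetic read, 1 s intervals; 15 conc, 3 runs.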

[14] = cAMP Responsive Elements (CRE) small molecule agonists, cell-based qHTS assay (AID 1963590)
Procedure, shortened: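 HEK 293T CRE-bla, 2,000 cells/well, 18 h preincubation 37 C/5% CO2; cpds (DMSO) pinned, 3 h; LiveBLAzer B/G FRET substrate, 2 h RT.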

[15] = cAMP Responsive Elements (CRE) small molecule antagonists, cell-based qHTS assay (AID 1963591; active = well fitted inhibition curve with a large enough effect in the signal ratio in the repeat runs, not every such curve was filed as active; the % refers to the signal ratio)
Procedure, shortened: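 Beta-lactamase reporter read by FRET substrate (LiveBLAzer B/G) after 2 h at room temperature. CRE-bla HEK293T cells had received compound plus 0.25 uM (final) NKH477 for 3 h at 37 °C.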

[16] = biological target: Beta-2 adrenergic receptor (Homo sapiens) (UniProt P07550); test: Adrenergic beta2 receptor (ADRB2) small molecule antagonists, cell-based qHTS assay (AID 1963592); also: series mostly up to about 92 µM; nearly all actives have a fitted effect of over 50% in size
Procedure, shortened: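 Cells (CHO, stable ADRB2 overexpression) incubated 18-20hr at 37C; compounds added from DMSO; agonist mix (1nM isoproterenol, 100uM IBMX, 25uM Ro-20-1724) added; 0.5hr RT; d2-cAMP and anti-cAMP-cryptate added; 1hr RT; 665/615 nm read.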

[17] = biological target: Beta-2 adrenergic receptor (Homo sapiens) (UniProt P07550); test: Adrenergic beta2 receptor (ADRB2) small molecule agonists, cell-based qHTS assay (AID 1963593);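 also: CHO cells stably overexpressing human ADRB2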
Procedure, shortened: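 CHO cells stably over-expressing ADRB2 were plated overnight at 37C, then dosed with compounds plus a stimulation mix containing 100uM IBMX and 25uM Ro-20-1724 for 0.5hr at room temperature. cAMP was measured by HTRF competition, 1hr.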

[18] = biological target: D(2) dopamine receptor (Homo sapiens) (UniProt P14416); test: Dopamine D2 receptor (DRD2) small molecule agonists, cell-based qHTS assay (AID 1963594); also: nearly all actives have a fitted effect of over 35% in size
Procedure, shortened: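 cAMP accumulation in DRD2-HEK293 cells measured by HTRF after 1 h detection; compounds added 10 min before NKH477 (200nM […]) forskolin-analogue stimulation, 30 min at room temperature, with Ro20-1724 present at 0.1 mM final.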

[19] = biological target: D(2) dopamine receptor (Homo sapiens) (UniProt P14416); test: Dopamine D2 receptor (DRD2) small molecule antagonists, cell-based qHTS assay (AID 1963595; active = well fitted inhibition curve with a large enough effect in the signal ratio in the repeat runs, with a control signal flat; the % refers to the signal ratio)
Procedure, shortened: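 Antagonist mode in DRD2-HEK293 cells: after compound addition with 0.1 mM Ro20-1724, cells received quinpirole (12 nM) and NKH477 (200 nM) for 30 min at room temperature; HTRF cAMP read after 1 h detection.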

[20] = biological target: Gonadotropin-releasing hormone receptor (Homo sapiens) (UniProt P30968); test: Human gonadotropin-releasing hormone receptor (GnRHR) small molecule agonists, calcium flux assay in GnRHR-HEK293 cells (AID 1920063); also: nearly all actives have a fitted effect of over 35% in size
Procedure, shortened: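 GnRHR-HEK293, 1500 cells/well, 18 h 37 C/5% CO2; Ca dye 1 h 37 C; cpd pinned (DMSO), agonist mode; kinetic FL 480/540, 3 min, 1 s reads; 15 conc, n=3.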

Chain of Beta-2 adrenergic receptor (Homo sapiens) (P07550 whole entry, looked up): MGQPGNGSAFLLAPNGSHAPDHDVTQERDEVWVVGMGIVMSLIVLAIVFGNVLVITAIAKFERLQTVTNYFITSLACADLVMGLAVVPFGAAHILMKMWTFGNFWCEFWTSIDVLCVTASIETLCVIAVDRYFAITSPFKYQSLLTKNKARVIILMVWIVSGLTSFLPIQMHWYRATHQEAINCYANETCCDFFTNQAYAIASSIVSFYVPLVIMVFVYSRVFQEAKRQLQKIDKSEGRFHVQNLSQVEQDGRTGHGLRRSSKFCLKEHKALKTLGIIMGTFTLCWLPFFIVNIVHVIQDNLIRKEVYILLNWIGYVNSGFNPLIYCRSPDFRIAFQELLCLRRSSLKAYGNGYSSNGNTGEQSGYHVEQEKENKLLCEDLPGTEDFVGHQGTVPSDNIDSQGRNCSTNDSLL
Chain of 5-hydroxytryptamine receptor 2A (Homo sapiens) (P28223 whole entry, looked up): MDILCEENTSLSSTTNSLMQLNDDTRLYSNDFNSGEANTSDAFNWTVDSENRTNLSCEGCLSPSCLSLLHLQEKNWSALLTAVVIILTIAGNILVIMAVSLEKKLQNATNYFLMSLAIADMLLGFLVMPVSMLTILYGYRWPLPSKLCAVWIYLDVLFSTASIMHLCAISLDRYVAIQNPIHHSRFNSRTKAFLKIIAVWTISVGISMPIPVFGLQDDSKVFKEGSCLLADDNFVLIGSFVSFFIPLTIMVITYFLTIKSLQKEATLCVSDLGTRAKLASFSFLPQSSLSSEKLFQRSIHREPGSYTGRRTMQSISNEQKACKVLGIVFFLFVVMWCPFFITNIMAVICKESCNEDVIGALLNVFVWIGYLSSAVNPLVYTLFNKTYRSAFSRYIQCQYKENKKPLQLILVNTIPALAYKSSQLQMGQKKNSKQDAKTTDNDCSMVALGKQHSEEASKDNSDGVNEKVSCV
Chain of D(2) dopamine receptor (Homo sapiens) (P14416 whole entry, looked up): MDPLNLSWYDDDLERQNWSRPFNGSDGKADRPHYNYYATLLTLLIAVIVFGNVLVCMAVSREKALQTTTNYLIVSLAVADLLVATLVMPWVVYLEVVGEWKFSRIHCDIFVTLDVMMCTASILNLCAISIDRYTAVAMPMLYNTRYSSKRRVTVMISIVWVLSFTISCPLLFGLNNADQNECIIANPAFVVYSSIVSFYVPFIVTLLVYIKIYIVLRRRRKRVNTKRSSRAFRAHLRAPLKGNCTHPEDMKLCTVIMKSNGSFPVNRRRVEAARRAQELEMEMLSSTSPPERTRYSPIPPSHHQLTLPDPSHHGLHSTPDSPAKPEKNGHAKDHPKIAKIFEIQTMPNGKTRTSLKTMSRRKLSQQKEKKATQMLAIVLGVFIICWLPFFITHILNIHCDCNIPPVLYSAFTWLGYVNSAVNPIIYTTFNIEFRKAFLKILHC
Chain of Muscarinic acetylcholine receptor M1 (Homo sapiens) (P11229 whole entry, looked up): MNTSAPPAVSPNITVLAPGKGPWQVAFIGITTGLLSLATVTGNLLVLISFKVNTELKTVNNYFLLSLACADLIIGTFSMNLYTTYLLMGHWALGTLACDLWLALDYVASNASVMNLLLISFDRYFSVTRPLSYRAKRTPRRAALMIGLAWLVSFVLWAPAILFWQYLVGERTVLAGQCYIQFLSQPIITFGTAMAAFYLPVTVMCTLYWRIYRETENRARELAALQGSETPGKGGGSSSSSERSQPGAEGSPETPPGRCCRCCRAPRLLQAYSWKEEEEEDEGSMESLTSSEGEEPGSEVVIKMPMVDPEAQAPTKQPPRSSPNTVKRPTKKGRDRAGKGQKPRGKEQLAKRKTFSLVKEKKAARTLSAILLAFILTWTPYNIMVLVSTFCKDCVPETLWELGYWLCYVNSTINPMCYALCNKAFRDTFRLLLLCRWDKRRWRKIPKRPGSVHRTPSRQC
Chain of Gonadotropin-releasing hormone receptor (Homo sapiens) (P30968 whole entry, looked up): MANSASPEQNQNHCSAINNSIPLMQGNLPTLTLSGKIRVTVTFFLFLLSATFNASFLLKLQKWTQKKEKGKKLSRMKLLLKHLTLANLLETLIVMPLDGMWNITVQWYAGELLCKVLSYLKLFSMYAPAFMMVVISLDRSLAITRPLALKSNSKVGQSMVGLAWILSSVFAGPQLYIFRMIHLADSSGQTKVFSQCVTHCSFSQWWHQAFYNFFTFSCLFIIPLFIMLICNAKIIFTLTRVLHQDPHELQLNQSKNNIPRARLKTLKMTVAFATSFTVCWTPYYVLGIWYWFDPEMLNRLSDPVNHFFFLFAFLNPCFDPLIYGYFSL

SMILES | Potency [1] | Potency [2] | Potency [3] | Potency [4] | Potency [5] | Potency [6] | Potency [7] | Potency [8] | Potency [9] | Potency [10] | Potency [11] | Potency [12] | Potency [13] | Potency [14] | Potency [15] | Potency [16] | Potency [17] | Potency [18] | Potency [19] | Potency [20]
CCC(=O)Nc1ccc(Cl)c(Cl)c1 | inactive | inactive | inactive | inactive | inactive | inactive | inactive | inactive | inactive | inactive | inactive | inactive | inactive | inactive | inactive | inactive | inactive | inactive | inactive | 
Cc1cccc(N)c1 | inactive | inactive |  | inactive | inactive | inactive | inactive | inactive | inactive | inactive | inactive |  | inactive | inactive | inactive | inactive |  | inactive | inactive | inactive
NCc1cccnc1 | inactive | inactive |  |  | inactive | inactive | inactive | inactive | inactive | inactive | inactive | inactive | inactive | inactive | inactive | inactive | inactive | inactive | inactive | inactive
C=CC(=O)NC(C)(C)CC(C)=O | inactive | inactive | inactive | inactive | inactive |  | inactive | inactive | inactive | inactive | inactive | inactive | inactive | inactive | inactive |  | inactive | inactive | inactive | 
Cc1cc(Cl)ccc1OCC(=O)O | inactive | inactive | inactive | inactive | inactive | inactive | inactive | inactive | inactive | inactive | inactive | inactive | inactive |  | inactive | inactive | inactive | inactive | inactive | 
O=C(Cl)OCCOCCOC(=O)Cl | inactive | inactive | inactive | inactive | inactive | inactive |  | inactive | inactive | inactive | inactive | inactive | inactive | inactive | inactive | inactive | inactive |  | inactive | 
OCC1CO1 (centres undefined) | inactive | inactive | inactive | inactive | inactive | inactive | 41.5 µM (active) and inactive | inactive | inactive |  | inactive | inactive | inactive | inactive | inactive | inactive | inactive | inactive | inactive | 
